Compounds with a hit are over-represented: about 19% of the library has one in this group of screens.
HT1080-NT tox = kills 2HG-producing HT-1080-NT fibrosarcoma cells. Potency, µM (series often up to 46.1 µM), inactives show at the highest dose activity, negative = less viability, hits mostly cytotoxic. 1.6% of 360,000 active. HT-1080-NT fibrosarcoma viability, CellTiter-Glo ATP luminescence, 48 h;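 also: NT is the 2HG producing partner of a matched IDH1 knockdown line; potency is read from the fitted curve at half-maximal effect; 0% = DMSO-treated cells and -100% = media-only wells without cells; nearly all actives have a fitted effect of over 55% in size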
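Toxicity toward the 2HG-producing NT line was scored as %Activity, normalised to DMSO and no-cell wells, from CellTiter-Glo luminescence after 48 hours' treatment.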
DT40 TDP1 no CPT = qHTS for Inhibitors of human tyrosyl-DNA phosphodiesterase 1 (TDP1): qHTS in cells in absence of CPT; AID 686978, 2013; Potency, µM (doses to about 46.2 µM), without a hit: at the highest dose activity change, negative = growth inhibition, hits mostly inhibitors; 15% of 420,000 active; DT40 Tdp1-/- hTDP1 cells, no CPT, ATP luminescence, 48 h; also: potency is read from the fitted curve at half-maximal effect; nearly all actives have a fitted effect of over 55% in size
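Stably hTDP1-transfected Tdp1-null chicken DT40 cells were treated with library compounds minus camptothecin and grown for at least 48 hr at 37 °C, after which cellular ATP was quantified by luminescence.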
HT1080 IDH1KD tx = toxicity to HT-1080 IDH1 knockdown cells (counter line); 2% of 360,000 active; HT-1080 IDH1 knockdown viability, ATP luminescence, 48 h; Potency, µM (highest dose often 46.1 µM), for the others: at the highest dose activity, negative = toxicity, usual class: cytotoxic;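 also: potency is read from the fitted curve at half-maximal effect; 0% = DMSO wells and -100% = cell-free medium wells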
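Luminescent ATP read-out (CellTiter-Glo, 10 min at room temperature) after 48 h compound exposure at 37 °C gave viability of IDH1-knockdown HT-1080 cells. Activity was normalised to DMSO and cell-free wells, then fitted as concentration-response curves.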
IL-1B inflam inh = inflammasome signaling inhibition, IL-1 beta readout; THP-1 LPS/ATP IL-1B secretion, AlphaLISA, 16 h; active compounds read low; activity change, % at 57.5 µM; 4.7% of 360,000 active; in the data active = activity change below about -50%; inconclusive = mostly about -30% to -49%
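Secreted IL-1B measured by AlphaLISA bead assay after 16 h compound exposure of THP-1 cells; compounds (final up to 57.5 uM) added 1 h before LPS (250 ng/mL) and ATP (1.25 mM) stimulation; lower signal means less secretion.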
DT40 TDP1 CPT = DT40-hTDP1 cell growth loss with CPT. chicken DT40 Tdp1-/-;hTDP1 cells + 20 nM CPT, ATP luminescence, 48 h. Potency, µM (series often up to 46.2 µM), for the others: top-dose activity change, negative = growth inhibition, actives largely listed as inhibitors. 12% of 420,000 active. AID 686979; also: potency is read from the fitted curve at half-maximal effect; nearly all actives have a fitted effect of over 55% in size
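Chicken DT40 Tdp1-/- cells stably complemented with human TDP1 were seeded at 400 cells/well in medium containing 20 nM camptothecin, exposed to pin-transferred compounds, and grown at 37 °C for at least 48 hr. Viability was read as ATP luminescence.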
Active calls of the source: *; ? = inconclusive; / = not tested or not shown. Unless noted, calls follow the shape of the dose curve; as a rule, active = well fitted curve in the direction sought with a large enough effect; inconclusive = small, poorly fitted or top-dose-only effect, or another doubt; inactive = no such curve, though single readings can be large; an effect the other way counts as inactive or inconclusive. Unless noted, % is scaled to controls: 0 for no effect and ±100 for the full control effect.

SMILES | HT1080-NT tox | DT40 TDP1 no CPT | HT1080 IDH1KD tx | IL-1B inflam inh | DT40 TDP1 CPT
COCC(C)n1c(SCC(=O)N2CC(=O)Nc3ccccc32)nc2ccccc2c1=O (configuration not stated) | -15.2% | -21.4% | -5.3% | -19.8 | -13.0%
COc1ccc(NC(=O)c2cc3c([nH]c2=O)CC(c2ccccc2)CC3=O)cc1 (configuration not stated) | / | -4.3% | / | / | 16.1%
Cc1oc(-c2ccc(Cl)cc2)nc1CN1CCCC(C(=O)NCc2cccnc2)C1 (configuration not stated) | ? | 11.6µM* | ? | -72.1* | 9.2µM*
Cn1c(CNC(=O)c2ccco2)nnc1SCC(=O)N1c2ccccc2Sc2ccccc21 | -5.5% | -3.5% | 0.9% | 27.3 | 7.6%
Cc1cccc(NS(=O)(=O)c2cccc(C(=O)N3CCCC3)c2)c1 | -1.2% | ? | 0.3% | -5.5 | -0.4%
Cc1ccc(CNc2nc(NCc3ccccc3)nc3ccsc23)c(C)c1 | 25.9µM* | ? | ? | -88.3* | 9.2µM*
CCOc1ccc(-c2c(C(=O)N/N=C/c3ccc(C)cc3)nnn2-c2nonc2N)cc1 | -1.4% | ? | -0.9% | 9.9 | 1.64µM*
CN(C(=O)CSC1=NCCS1)c1ccccc1 | 17.0% | -5.5% | 13.5% | -0.2 | 0.3%
CN(C)CCSc1nnc2sc3ccccc3n12 | -4.9% | -22.6% | -3.1% | 15.0 | -8.2%
CCCCn1c(N)c(N(CCOC)C(=O)C2CCN(C(=O)c3ccc(F)cc3)CC2)c(=O)[nH]c1=O | 4.9% | 4.7% | 7.7% | 0.8 | -1.6%
COc1cccc(/C=N/NC(=O)CNC(=O)c2ccc3c(c2)OCCO3)c1O | ? | ? | ? | 48.3 | 16.4µM*
O=C1NC(Cc2ccccc2)c2nc3cc(F)ccc3c(=O)n2-c2cc3ccccc3cc21 (configuration not stated) | ? | 5.8µM* | 16.4µM* | -10.7 | 5.17µM*
CCOCCCNC(=O)c1c[nH]c2ccc(C)cc2c1=O | 9.7% | -26.6% | 14.7% | -10.2 | 0.8%
COc1ccc(NC(=O)c2nnn(Cc3nc(-c4cc(Br)ccc4OC)oc3C)c2C)cc1 | / | 18.4µM* | / | / | -21.1%
CC(=O)Oc1cc(C(=O)OCC(=O)N2CCc3ccccc3C2)cc(OC(C)=O)c1OC(C)=O | -3.7% | 5.17µM* | -29.8% | 28.3 | 4.11µM*
O=C(c1ccc(Cl)c(S(=O)(=O)N2CCOCC2)c1)N1CCN(c2ccccc2F)CC1 | 1.7% | ? | 7.7% | -4.9 | ?
CN(C)C(=O)c1ccc(-c2cncnc2N2CCNCC2)cc1 | / | 1.6% | / | / | 10.4%
Cn1c(/C=C/c2ccc(Cl)cc2Cl)c([N+](=O)[O-])c(=O)n(C)c1=O | -19.2% | 5.17µM* | -18.3% | -4.4 | 8.2µM*
COc1ccccc1NC(=O)c1ccc(NC(=O)CN2C(=O)CN(C)C2=O)cc1 | 22.1% | 18.6% | 20.2% | 6.0 | 16.2%
CCc1cccc(NC(=O)Cn2c(=O)n3nc(-c4cccc(F)c4)nc3c3ccccc32)c1 | / | 4.61µM* | / | / | 3.66µM*
O=C(Nc1cc(F)ccc1F)N1CCC(CN2CCCC2)CC1 | / | -11.2% | / | / | -4.5%
CC(C)CCN(C)C1CCN(S(=O)(=O)c2cccc(C(F)(F)F)c2)CC1 | -16.2% | -21.1% | 0.3% | -52.7* | -10.4%
CSc1nc(O)c(C(c2cccc([N+](=O)[O-])c2)c2c(O)nc(SC)[nH]c2=O)c(=O)[nH]1 | -0.1% | 12.5% | -4.3% | -3.5 | 0.1%
C=CCn1c(-c2cccnc2Cl)nc2cc(Cl)c(Cl)cc21 | -22.0% | ? | -24.3% | -2.0 | 18.4µM*
Cc1ccc(C(C)C)c(OCC(O)CNC2CCCC2)c1 (configuration not stated) | -12.0% | 16.4µM* | -11.0% | -51.2* | 23.1µM*
SMILES | HT1080-NT tox | DT40 TDP1 no CPT | HT1080 IDH1KD tx | IL-1B inflam inh | DT40 TDP1 CPT
Cc1ccc(S(=O)(=O)c2nc(S(=O)(=O)c3ccc(C)cc3)c(NCCCOC(C)C)s2)cc1 | / | 16.4µM* | / | / | ?
COc1ccc(-c2cc(C(=O)Nc3c(C)n(C)n(-c4ccccc4)c3=O)c3ccccc3n2)cc1OC | ? | 14.6µM* | -24.6% | 3.5 | ?
CCOc1ccc(NC(=O)c2ccc(N3CC4CC(C3)c3cccc(=O)n3C4)c(NC(=O)CCN3CCOCC3)c2)cc1 (configuration not stated) | 3.7% | 1.7% | -1.5% | ? | 1.4%
COc1ccc(C(=O)CSc2nnc(-c3ccccn3)n2Cc2ccco2)cc1 | 5.6% | ? | 3.0% | 9.5 | -9.2%
Cc1cc(N2CCN(C(C(=O)NC3CCCC3)C(C)C)CC2)c2ccccc2n1 (configuration not stated) | -15.0% | -16.3% | -0.5% | -11.5 | -25.1%
CC(C)(C)OC(=O)N1CCN(C(=O)c2ncn(Cc3ccccc3)c2C(=O)N2CCN(C(=O)OC(C)(C)C)CC2)CC1 | 0.0% | 13.5% | -15.2% | -3.8 | 12.6%
NC(=O)c1ccc(Nc2nc(C(N)c3ccccc3Cl)cs2)cc1 (configuration not stated) | -5.9% | ? | 0.0% | -17.2 | ?
CC(C)(C)c1nnc2sc(SCCN3C(=O)c4ccccc4C3=O)nn2c1=O | -1.1% | -0.6% | 2.0% | -5.5 | -13.3%
O=C(c1ccc(Cl)c(S(=O)(=O)N2CCCC2)c1)N1CCN(c2ccccc2F)CC1 | -27.2% | 16.4µM* | -4.8% | -1.4 | ?
Cc1cc(-c2ccn[nH]2)c(C)s1 | 0.9% | 3.9% | -12.4% | -17.6 | -6.0%
CCOc1ccc(CNCc2c(C(=O)O)n(Cc3ccccc3C)c3cc(OC)ccc23)cc1OC | / | 1.03µM* | / | / | 0.651µM*
COc1ccc(OC)c(C2c3[nH]c4ccccc4c3C[C@H]3C(=O)N(CCCOC(C)C)CC(=O)N23)c1 (some centres not stated) | -0.9% | ? | -0.4% | -9.3 | -28.6%
COc1ccc(-c2cc(C(=O)NCc3ccc(F)cc3)[nH]n2)c(C)c1 | 1.3% | ? | -1.4% | -7.5 | 18.4µM*
CCOC(=O)Cn1c(=O)c2c(nc(N3CCOCC3)n2Cc2ccccc2)n(C)c1=O | / | 16.4µM* | / | / | ?
CCCCNC(=S)N/N=C/c1ccccc1F | 3.2% | 14.6µM* | 0.5% | -6.2 | ?
Cc1cccc(N2CCN(Cc3cn(C)nc3-c3ccccc3F)CC2)n1 | ? | 2.59µM* | 1.84µM* | 0.0 | 1.84µM*
COc1cccc(/C=N/NC(=O)CNC(=O)C2COc3ccccc3O2)c1O (configuration not stated) | ? | 3.66µM* | ? | 195.2 | 5.8µM*
Cc1ccc2ccccc2[n+]1CCCCI | / | -9.3% | / | / | -19.2%
COc1ccc(Cc2noc(CN3CCN(C4CCc5ccccc5C4)CC3)n2)cc1OC (configuration not stated) | -13.3% | 20.6µM* | ? | -18.2 | ?

Screening data from PubChem.
